{
  "source": "PubChem BioAssay AID2284116",
  "about": "(EPA ToxCast)",
  "note": "Activity calls are given as the source filed them. The calls were made as follows: active = hit-call score of the fitted dose curve at least 0.9, where 1 is the maximum; inactive = score below 0.9.",
  "data": [
    {"biological_target": "human Matrix Metallopeptidase 9 (MMP9), MMP9 (gene 4318) (UniProt P14780)", "sequence (P14780 whole entry, looked up)": "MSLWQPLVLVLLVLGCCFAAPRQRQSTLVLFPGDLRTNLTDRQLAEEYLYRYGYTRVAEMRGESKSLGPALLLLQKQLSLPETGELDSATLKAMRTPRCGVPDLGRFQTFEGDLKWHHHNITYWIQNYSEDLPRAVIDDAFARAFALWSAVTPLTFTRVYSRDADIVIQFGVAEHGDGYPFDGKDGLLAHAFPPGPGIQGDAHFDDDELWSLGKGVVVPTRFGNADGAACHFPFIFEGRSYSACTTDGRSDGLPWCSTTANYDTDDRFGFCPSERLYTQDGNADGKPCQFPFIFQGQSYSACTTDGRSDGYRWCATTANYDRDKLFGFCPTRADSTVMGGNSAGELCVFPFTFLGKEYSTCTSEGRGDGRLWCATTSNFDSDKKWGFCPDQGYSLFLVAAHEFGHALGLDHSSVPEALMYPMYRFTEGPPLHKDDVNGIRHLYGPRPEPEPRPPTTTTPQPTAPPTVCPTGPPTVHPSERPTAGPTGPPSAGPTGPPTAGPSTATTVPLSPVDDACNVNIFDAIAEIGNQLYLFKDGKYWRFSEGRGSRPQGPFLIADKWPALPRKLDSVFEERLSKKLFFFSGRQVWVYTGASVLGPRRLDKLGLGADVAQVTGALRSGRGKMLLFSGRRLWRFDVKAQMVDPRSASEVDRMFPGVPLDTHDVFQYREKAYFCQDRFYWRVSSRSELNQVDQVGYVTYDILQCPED", "experiment": "ERF_FR_ENZ_hMMP9: Eurofins (ERF) Enzymatic LeadHunter Assay for human Matrix Metallopeptidase 9 (MMP9)", "protocol": "ERF_FR_ENZ_hMMP9 is a biochemical, single-readout assay that uses extracted gene-proteins in a cell-free assay. Measurements were taken 1.5 hour after chemical dosing in a 96-well plate. See MMP9 Human Matrix Metallopeptidase Enzymatic Assay, Cerep.ERF_FR_ENZ_hMMP9 is an assay component calculated from the ERF_FR_ENZ_hMMP9 assay. It is designed to measure enzyme activity using a type of enzyme reporter as detected by fluorescence intensity with fluorimetry technology.Data from the assay component ERF_FR_ENZ_hMMP9 was analyzed at the assay endpoint, ERF_FR_ENZ_hMMP9, in the positive analysis fitting direction relative to DMSO as the negative control and baseline of activity. Using a type of enzyme reporter, loss-of-signal activity can be used to understand changes in enzymatic activity as they relate to gene MMP9. To generalize the intended target to other relatable targets, this assay endpoint is annotated to the protease intended target family, where the subfamily is matrix metallopeptidase.\n[…] are incubated for 60 minutes at room tempreature with Mca-PLGL-Dap(Dnp)-AR-NH2 (7.5 uM) as sunstrate and […] as control inhibitor. Test Sample Requirements: Minimum for 1) Screen: 60 ul of 10 mM stock -OR- 1 mg (pre-weighed) for 10 uM final testing. 2) Dose Response: 90 ul of 10 mM stock -OR- 1 mg (pre-weighed) for a top concentration at 10 uM.", "values": [
      {"smiles": "O=C(/C=C/c1ccc(O)cc1)CC(=O)/C=C/c1ccc(O)cc1", "outcome": "inactive"}
    ]}
  ]
}
